The results in this text go back to ChEMBL document CHEMBL2218924, “A broad activity screen in support of a chemogenomic map for kinase signalling research and drug discovery” (Biochem J, 2013).

For test [1], the target named is T1, Mitogen-activated protein kinase kinase kinase 7 (Homo sapiens) (UniProt O43318).
T1 sequence (whole entry): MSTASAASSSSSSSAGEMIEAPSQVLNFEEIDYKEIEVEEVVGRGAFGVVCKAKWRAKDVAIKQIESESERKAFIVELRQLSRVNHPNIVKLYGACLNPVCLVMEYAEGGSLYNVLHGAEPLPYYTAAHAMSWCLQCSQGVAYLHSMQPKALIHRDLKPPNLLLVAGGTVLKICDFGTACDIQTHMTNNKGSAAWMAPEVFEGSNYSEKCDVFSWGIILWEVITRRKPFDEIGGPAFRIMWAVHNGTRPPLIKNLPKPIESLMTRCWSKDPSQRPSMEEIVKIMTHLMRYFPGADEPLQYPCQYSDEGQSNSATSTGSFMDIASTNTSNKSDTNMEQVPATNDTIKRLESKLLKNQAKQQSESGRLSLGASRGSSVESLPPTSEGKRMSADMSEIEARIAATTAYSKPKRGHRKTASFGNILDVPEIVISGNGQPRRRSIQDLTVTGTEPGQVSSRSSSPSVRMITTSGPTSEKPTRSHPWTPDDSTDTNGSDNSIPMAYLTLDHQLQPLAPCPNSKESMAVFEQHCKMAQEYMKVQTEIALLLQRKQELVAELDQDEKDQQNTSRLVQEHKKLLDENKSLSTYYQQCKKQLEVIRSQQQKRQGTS
As to conditions: at 10 µM.

The target in test [2] is T2, Serine/threonine-protein kinase TBK1 (Homo sapiens) (UniProt Q9UHD2).
T2 sequence (whole entry): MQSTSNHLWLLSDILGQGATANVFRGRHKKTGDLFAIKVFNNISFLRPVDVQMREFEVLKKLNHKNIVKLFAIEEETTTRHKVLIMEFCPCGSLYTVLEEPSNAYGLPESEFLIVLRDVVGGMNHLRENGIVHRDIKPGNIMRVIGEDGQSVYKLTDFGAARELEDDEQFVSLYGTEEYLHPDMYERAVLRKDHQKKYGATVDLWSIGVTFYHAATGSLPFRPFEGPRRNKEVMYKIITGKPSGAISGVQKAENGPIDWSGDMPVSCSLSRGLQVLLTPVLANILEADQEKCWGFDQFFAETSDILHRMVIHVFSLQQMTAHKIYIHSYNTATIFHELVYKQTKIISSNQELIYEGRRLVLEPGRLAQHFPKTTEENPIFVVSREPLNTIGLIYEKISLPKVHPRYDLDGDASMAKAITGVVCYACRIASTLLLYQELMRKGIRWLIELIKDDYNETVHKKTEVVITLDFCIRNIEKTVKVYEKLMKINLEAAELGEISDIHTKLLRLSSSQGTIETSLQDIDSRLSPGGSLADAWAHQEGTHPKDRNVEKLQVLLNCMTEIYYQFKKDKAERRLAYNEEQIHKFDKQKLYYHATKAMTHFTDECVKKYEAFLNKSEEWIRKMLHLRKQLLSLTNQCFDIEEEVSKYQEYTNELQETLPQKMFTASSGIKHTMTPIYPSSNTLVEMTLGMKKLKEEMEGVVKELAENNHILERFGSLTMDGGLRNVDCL
As to conditions: at 1 µM.

The target of test [3] is T2, Serine/threonine-protein kinase TBK1 (Homo sapiens). The settings on record: at 10 µM.
Test [4] addresses T3, Inhibitor of nuclear factor kappa-B kinase subunit alpha (Homo sapiens) (UniProt O15111).
T3 sequence (whole entry): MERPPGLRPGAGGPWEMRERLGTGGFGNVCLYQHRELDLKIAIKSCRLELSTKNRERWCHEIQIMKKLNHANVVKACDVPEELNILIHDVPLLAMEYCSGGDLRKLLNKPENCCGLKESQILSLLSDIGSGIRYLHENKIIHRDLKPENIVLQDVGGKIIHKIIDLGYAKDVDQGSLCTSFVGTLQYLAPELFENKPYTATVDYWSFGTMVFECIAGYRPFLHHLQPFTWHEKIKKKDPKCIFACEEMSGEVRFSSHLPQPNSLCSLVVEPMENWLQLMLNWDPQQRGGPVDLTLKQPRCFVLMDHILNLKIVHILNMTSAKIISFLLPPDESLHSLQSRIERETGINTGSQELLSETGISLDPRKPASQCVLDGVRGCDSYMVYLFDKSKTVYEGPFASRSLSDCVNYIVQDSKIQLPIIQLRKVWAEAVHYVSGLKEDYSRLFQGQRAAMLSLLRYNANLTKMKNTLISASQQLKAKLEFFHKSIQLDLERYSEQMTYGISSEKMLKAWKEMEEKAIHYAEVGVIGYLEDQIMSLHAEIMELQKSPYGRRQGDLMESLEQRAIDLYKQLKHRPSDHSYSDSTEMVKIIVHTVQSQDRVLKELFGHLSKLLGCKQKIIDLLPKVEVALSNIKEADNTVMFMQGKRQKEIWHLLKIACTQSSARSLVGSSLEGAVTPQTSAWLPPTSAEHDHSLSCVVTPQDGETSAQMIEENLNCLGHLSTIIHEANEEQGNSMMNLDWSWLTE
The settings on record: at 1 µM.

Test [5] has as its target T3, Inhibitor of nuclear factor kappa-B kinase subunit alpha (Homo sapiens). The settings on record: at 10 µM.
Test [6] has as its target T4, Inhibitor of nuclear factor kappa-B kinase subunit beta (Homo sapiens) (UniProt O14920).
T4 sequence (whole entry): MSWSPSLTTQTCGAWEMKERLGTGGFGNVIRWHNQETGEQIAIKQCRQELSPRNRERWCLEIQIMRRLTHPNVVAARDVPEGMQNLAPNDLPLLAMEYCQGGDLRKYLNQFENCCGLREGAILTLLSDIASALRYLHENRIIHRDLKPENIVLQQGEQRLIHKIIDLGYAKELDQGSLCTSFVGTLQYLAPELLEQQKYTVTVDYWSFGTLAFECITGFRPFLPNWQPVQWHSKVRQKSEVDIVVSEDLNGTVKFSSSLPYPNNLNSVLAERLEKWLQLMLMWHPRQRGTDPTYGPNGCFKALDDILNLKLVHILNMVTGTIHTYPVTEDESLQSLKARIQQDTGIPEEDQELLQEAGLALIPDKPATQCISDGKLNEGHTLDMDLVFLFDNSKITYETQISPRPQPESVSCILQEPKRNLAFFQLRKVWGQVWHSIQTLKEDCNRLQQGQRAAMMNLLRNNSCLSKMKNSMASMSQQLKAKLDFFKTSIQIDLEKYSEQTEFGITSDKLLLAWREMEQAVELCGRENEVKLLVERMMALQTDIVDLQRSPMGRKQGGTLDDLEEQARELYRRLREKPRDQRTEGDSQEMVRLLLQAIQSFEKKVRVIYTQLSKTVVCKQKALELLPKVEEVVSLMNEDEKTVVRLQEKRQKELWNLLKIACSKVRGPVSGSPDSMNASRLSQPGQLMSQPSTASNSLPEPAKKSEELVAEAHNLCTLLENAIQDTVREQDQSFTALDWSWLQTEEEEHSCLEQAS
As to conditions: at 1 µM.

For test [7], the target named is T4, Inhibitor of nuclear factor kappa-B kinase subunit beta (Homo sapiens). The settings on record: at 10 µM.
Test [8] has as its target T5, Serine/threonine-protein kinase TAO1 (Homo sapiens) (UniProt Q7L7X3).
T5 sequence (whole entry): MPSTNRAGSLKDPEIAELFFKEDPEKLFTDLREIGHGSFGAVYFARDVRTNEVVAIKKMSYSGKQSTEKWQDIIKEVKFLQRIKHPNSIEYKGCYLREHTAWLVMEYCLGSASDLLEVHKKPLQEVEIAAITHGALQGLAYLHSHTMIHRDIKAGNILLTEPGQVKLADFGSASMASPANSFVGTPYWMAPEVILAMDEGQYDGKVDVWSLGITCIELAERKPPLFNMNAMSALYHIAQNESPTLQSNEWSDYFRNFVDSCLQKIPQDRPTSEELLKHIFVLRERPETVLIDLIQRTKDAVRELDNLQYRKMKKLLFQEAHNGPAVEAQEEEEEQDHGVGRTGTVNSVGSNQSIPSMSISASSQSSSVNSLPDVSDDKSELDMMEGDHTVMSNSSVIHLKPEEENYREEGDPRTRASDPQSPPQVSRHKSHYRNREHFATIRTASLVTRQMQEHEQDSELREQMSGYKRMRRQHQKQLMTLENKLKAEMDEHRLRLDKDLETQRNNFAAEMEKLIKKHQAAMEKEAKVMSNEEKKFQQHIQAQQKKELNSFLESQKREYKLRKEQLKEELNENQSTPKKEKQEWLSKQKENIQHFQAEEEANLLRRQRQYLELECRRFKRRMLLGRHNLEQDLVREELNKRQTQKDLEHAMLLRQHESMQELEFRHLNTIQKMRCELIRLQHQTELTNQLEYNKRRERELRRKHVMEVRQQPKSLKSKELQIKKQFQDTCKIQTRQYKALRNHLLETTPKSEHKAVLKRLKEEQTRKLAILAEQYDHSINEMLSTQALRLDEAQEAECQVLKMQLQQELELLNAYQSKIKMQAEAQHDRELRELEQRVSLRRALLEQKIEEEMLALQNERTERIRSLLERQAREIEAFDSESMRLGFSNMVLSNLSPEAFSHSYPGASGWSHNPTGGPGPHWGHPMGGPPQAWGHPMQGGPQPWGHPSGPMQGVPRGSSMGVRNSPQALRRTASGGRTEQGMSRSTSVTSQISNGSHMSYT
The settings on record: at 1 µM.

The target in test [9] is T5, Serine/threonine-protein kinase TAO1 (Homo sapiens). As to conditions: at 10 µM.

Take `COc1ccc(CNC(=O)Nc2ncc([N+](=O)[O-])s2)cc1`: the residual activity in [1] turned out to be 79%; in [2], 59%; in [3] it was 59%; in [4], 111%; in test [5] it was 113%; in [6] it was 109%. Also, the residual activity in test [7] was 108%.

`O=c1cc(N2CCOCC2)oc2c(-c3ccccc3)cccc12`: the residual activity stood at 68% in test [2] and 55% in test [3].

As for `CCN1/C(=C/C(C)=O)Sc2ccc(OC)cc21`, the residual activity in [1] came to 80%; in [8], 75%; in test [9], 46%; in test [2] it was 70%; in [3], 51%.
